TWEAK-Fn14 inh – inhibitors of TWEAK-Fn14 interaction signaling; 360,000 compounds, 2% hits; inhibition, % at 10 µM; TWEAK-stimulated Fn14 reporter cells, luciferase luminescence, 8 h; AID 1159606; in the data active means inhibition above about 50%
KKLEB tox – reduces viability of KKLEB cystic fibrosis airway cells; KKLEB CF airway cells viability, ATPlite luminescence, overnight; active compounds read low; cells stimulated with P. aeruginosa culture filtrate; activity change (cytotoxicity), % at 5 µM; 360,000 compounds, 0.36% hits;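 active means corrected activity change at or below -50% at 5 µM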
HIF-2a block – HIF-2a inhibition; 786-0 RCC cells HIF-2a reporter, luciferase luminescence, overnight; inhibition, % at 18.8 µM; 360,000 compounds, 0.72% hits;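 active means inhibition of the luminescence signal of 40% or more relative to plate controls, in a single-dose primary screen at 18.75 µM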
TROY signal inh – TROY signaling inhibition. inhibition, % at 10 µM. Q293 LMP1-TROYcd NF-kB luciferase reporter, 4 h. AID 1347056. 360,000 compounds, 0.98% hits;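 active means compounds whose plate-normalised and pattern-corrected inhibition of the luciferase reporter signal at the single screening dose is 50% or more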
Peg3 prom inh – reduces Peg3 promoter-driven luciferase expression in HeLa; HeLa PEG-Prom luciferase reporter, luminescence, overnight; inhibition, % at 20 µM; 360,000 compounds, 1.7% hits;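 active means inhibition of at least 50% at 20 µM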
CF NFkB inh – inhibitors of cystic fibrosis induced NF-kB. inhibition, % at 5 µM. 360,000 compounds, 0.86% hits. KKLEB NF-kB-GFP reporter, PAF-induced, GFP fluorescence overnight. AID 588850;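 active means at least 50% inhibition at 5 µM, scaled per plate between neutral and stimulator controls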;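 further: PAF is a Pseudomonas aeruginosa culture filtrate used as stimulus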
Large screens that a line does not name were inactive. Only some compounds are listed: those with a hit (about 4% of all), similar ones and a draw of the others.

CC(=O)O[C@]1(C(C)=O)CCC2C3C=C(C)C4=CC(=O)CC[C@]4(C)C3CC[C@@]21C (stereo not given in full)	CF NFkB inh 51.7
CCN1CCc2c(sc(NC(=O)c3cc4ccccc4cc3OC)c2C(N)=O)C1	Peg3 prom inh 110
CCCCCCCC/C=C\CCCCCCCC(=O)NCCc1ccc(O)c(O)c1	CF NFkB inh 58.6
COc1ccc2cc(C3CC=C(CO)CN3S(=O)(=O)c3ccccc3[N+](=O)[O-])n(C(=O)OC(C)(C)C)c2c1 (stereo not given)	none (no result: TWEAK-Fn14 inh, KKLEB tox, TROY signal inh, Peg3 prom inh, CF NFkB inh)
CCOc1cc(/C=C2\C(=O)ON=C2c2ccccc2)cc(Br)c1O	HIF-2a block 78.7
CN1/C(=C\C=Nc2ccc3ccccc3c2)C(C)(C)c2ccccc21	TROY signal inh 66
O=C(COc1ccc(F)cc1)Nc1nnc(S(=O)(=O)N2CCCC2)s1	none
CCCCC1(Cc2cccc([N+](=O)[O-])c2)C(=O)N(c2ccccc2)N(c2ccccc2)C1=O	Peg3 prom inh 52.4
CC[C@@]1(C(=O)OC)N[C@H](CN(C)C(=O)c2ccc(F)cc2)[C@@H]2C(=O)N(Cc3ccccc3)C(=O)[C@@H]21	none
CO[C@@]12[C@@H]3N[C@@H]3CN1C1=C(C(=O)C(N)=C(C)C1=O)[C@@H]2COC(N)=O	Peg3 prom inh 59.9
CCNc1ccccc(C(=O)/C=C/c2ccc3c(c2)OCO3)c1=O	none
Cc1ccccc1Nc1nc(-c2sc(NC(=O)c3ccco3)nc2C)cs1	none
CCn1ncc(CN2CCC(C(=O)Nc3cccc(-c4cccc(F)c4)c3)CC2)c1C	none
Cc1ccc(Nc2nc(CSc3nnc(-c4ccc(F)cc4)n3C)cs2)cc1	TWEAK-Fn14 inh 64.0, TROY signal inh 59.4
O=c1cc(C(F)(F)F)[nH]c2ccc(OC(F)(F)F)cc12	none
COC(=O)c1ccc(CCc2cc(O)c(Br)cc2O)cc1	TWEAK-Fn14 inh 92
CCOc1ccc(C2/C(=C(/O)c3ccc(S(=O)(=O)N4CCCCC4)cc3)C(=O)C(=O)N2CCCOC)cc1OC (stereo not given)	none
N/C(=N\OC(=O)c1cccc(F)c1)c1ccccn1	TWEAK-Fn14 inh 84.0, TROY signal inh 61.0
CCC(C)(C)C1CCc2c(sc(NC(=O)c3ccoc3C)c2C(N)=O)C1 (stereo not given)	TROY signal inh 62.9
CN(C)CC#Cc1cccc(-c2nc(C(=O)O)cc3c2[C@@H](CCO)N(S(=O)C(C)(C)C)C3)c1 (stereo not given in full)	none
Cc1ccc(NC(=O)C2COc3ccccc3O2)cc1 (stereo not given)	TWEAK-Fn14 inh 51
O=C1OCCN1C(=O)[C@H]1[C@H](c2ccc([N+](=O)[O-])cc2)C(c2ccc(F)cc2)=NN1c1ccc(Br)cc1	none
CC(C)Nc1ncnc2c1ncn2[C@H]1CN(Cc2ccc(-c3ccccc3)cc2)C[C@@H](CO)O1	none
COC(=O)[C@@]12C[C@@H](CC(=O)N3CCN(C(=O)c4ccco4)CC3)C(=O)N(CCc3ccc(OC)c(OC)c3)C1=CCC(C)(C)C2	none (no result: TWEAK-Fn14 inh, KKLEB tox, TROY signal inh, Peg3 prom inh, CF NFkB inh)
CCOC(=O)c1cnc2cc(F)c(F)cc2c1N1CCOCC1	none
Cc1cccc(-n2c(SCC(=O)N3CCCC3)nc3n[nH]c(C)c3c2=N)c1	none
CC(=O)Nc1ccc2c(c1)Cc1cc(N3C(=O)C=CC3=O)ccc1-2	HIF-2a block 42, Peg3 prom inh 98
c1ccc(-c2csc3ncnc(NCC4COc5ccccc5O4)c23)cc1 (stereo not given)	TWEAK-Fn14 inh 91, TROY signal inh 59
Cn1ncc2c(Nc3ccc(Br)cc3)nc(Nc3ccc(Br)cc3)nc21	TWEAK-Fn14 inh 53
Cc1ccc(O)c(C2=Nc3ccccc3N=C(c3ccco3)C2)c1	none
Cc1ccc(C)c(N(CC(=O)NCCc2ccccc2)C(=O)CCC(=O)Nc2ccccn2)c1	none
COc1cc(NC(=O)c2ccccc2)c(OC)cc1NC(=O)CN1CCN(c2ccccn2)CC1	none
CC(=O)Oc1ccc(C23c4ccccc4C2(OC(C)=O)c2cc(OC(C)=O)ccc23)cc1 (stereo not given)	TWEAK-Fn14 inh 89.3
O=C1C2C3C=CC(CC3)C2C(=O)N1c1ccccc1 (stereo not given)	none
Cc1nn(-c2ccccc2Cl)c2sc(C(=O)Nc3nnc(C4CC4)s3)cc12	none
NC(Cc1ccc(F)cc1)c1csc(Nc2nccc(C(F)(F)F)n2)n1 (stereo not given)	none
Cc1cc(/C=C2\SC(=S)NC2=O)c(C)n1-c1cccc(O)c1	none
CC(C)C(=O)Nc1cc2c3c(c1)CCN3C(=O)CC2	none
CCCNc1ccc(C(=O)OCC)cc1[N+](=O)[O-]	none
Cc1ccccc1C(=O)N1CCC(C(=O)Nc2ccc(S(=O)(=O)N3C(C)CCCC3C)cc2)CC1 (stereo not given)	Peg3 prom inh 78
COc1ccc(/C=C2\CCC(C3CCCC3)C2=O)cc1 (stereo not given)	none
Cc1ccc(/C=C/C(=O)c2ccccc2O)cc1	none
COc1ccccc1C(=O)NC(=O)CSc1nnc(SC)s1	none
Cc1c(C(=O)OCCOc2ccccc2)[nH]c2c1C(=O)CCC2	TWEAK-Fn14 inh 82.0, TROY signal inh 66.1
Cc1cccnc1Nc1nc(-c2ccccn2)cs1	TWEAK-Fn14 inh 101
CC[n+]1c(/C=C2\Sc3ccccc3N2C)ccc2cccc(C)c21	TWEAK-Fn14 inh 85.0, HIF-2a block 78.9, TROY signal inh 64.1, Peg3 prom inh 114.1
Cc1ncc(CN2CCC(C(=O)Nc3cccc(-c4cscn4)c3)CC2)cn1	none
C=CCn1c(O)c(C2=c3ccccc3=NC2=O)sc1=Nc1ccc(O)cc1	Peg3 prom inh 63
Cc1cc(=O)oc2cc(OCC(=O)NC3(C#N)CCCCC3)c(Cl)cc12	none
CCOC(=O)C1(C)CCN1C(=O)c1c(F)cccc1F (stereo not given)	none
COCOc1cc(O)c(C(=O)/C=C/c2ccccc2)c(OCOC)c1	TWEAK-Fn14 inh 70.5, Peg3 prom inh 94.5
O=[N+]([O-])c1ccc(-c2nc(-c3cccs3)c(-c3cccs3)[nH]2)cc1	TWEAK-Fn14 inh 78.7, TROY signal inh 66.1
Cc1ccc(C(=O)c2coc3c2C(=O)C(=O)c2ccccc2-3)cc1	none
O=C(Nc1nc2ccccc2[nH]1)C1CC(=O)N(c2ccc3c(c2)OCCO3)C1 (stereo not given)	TWEAK-Fn14 inh 69.4
Cc1ccc(S(=O)(=O)NC(Cc2ccccc2)C(=O)NN)cc1 (stereo not given)	none
COc1ccc(CNCCS(=O)(=O)NCc2ccc(OC)cc2)cc1	none
COc1ccc(C(CC(=O)c2ccc3c(c2)OCO3)C(=O)O)cc1OC (stereo not given)	none
CC(C)(C)C1CCc2c(sc(NC(=O)C3CC=CCC3C(=O)O)c2C#N)C1 (stereo not given)	TROY signal inh 55.9
Cc1c(C(=O)N2CCN(c3ccccn3)CC2)sc2ncnc(N3CCN(c4ccccc4)CC3)c12	none
COc1cc(/C=N/N=C(N)N)ccc1OCc1ccccc1Cl	Peg3 prom inh 102.0
Cc1cccc(-c2cc(C(=O)Nc3sc(C)c(C)c3C(N)=O)c3ccccc3n2)c1	none
CCN(CC)CCNc1c(C)cc(CO)c(Cl)c1C	Peg3 prom inh 71.7

Screening results from PubChem.
